Test results as given in PubChem BioAssay AID1159580 (chemical genetic matrix, 2015).
“And” between values parts separate entries of the source, which are not always exact repeats. Identical values can stand only once. Out of some 5,500 compounds screened, about 2,000 (36%) were called active. Roughly 18% stayed inconclusive and do not appear here. No stated cut-off is given here; in the data, active means normalized growth mostly below about 0.91 (no sharp cut-off); inconclusive means no clear call, values can overlap the other calls; inactive means mostly above about 0.92. The list shows a part of the results. Some compounds were tested as several samples or in several runs, with calls that do not always agree.

Assay: chemical genetic growth profiling, strain panel (AID 1159580);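 further: tested at 20 µM; growth read once vehicle control cultures reached saturation at 30 °C; 1 = growth at the plate median or of vehicle wells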
Conditions: S. cerevisiae deletion strains, growth OD

Measured: normalized growth

O=c1c(O)c(-c2ccc(O)c(O)c2)oc2cc(O)cc(O)c12
active: locus YAL021C, strain ccr4, stronger effect = lower value 0.659 | locus YAL026C, strain drs2, stronger effect = lower value 0.782 | locus YBL061C, strain skt5, stronger effect = lower value 0.832 | locus YBR023C, strain chs3, stronger effect = lower value 0.778 | locus YBR231C, strain swc5, stronger effect = lower value 0.767 | locus YBR279W, strain paf1, stronger effect = lower value 0.848 | locus YCL011C, strain gbp2, stronger effect = lower value 0.847 | locus YCL016C, strain dcc1, stronger effect = lower value 0.877 | locus YCL069W, strain vba3, stronger effect = lower value 0.92 | locus YDR069C, strain doa4, stronger effect = lower value 0.728 | locus YDR297W, strain sur2, stronger effect = lower value 0.899 | locus YDR334W, strain swr1, stronger effect = lower value 0.855 | locus YDR335W, strain msn5, stronger effect = lower value 0.828 | locus YEL003W, strain gim4, stronger effect = lower value 0.879 | locus YEL037C, strain rad23, stronger effect = lower value 0.885 | locus YER015W, strain faa2, stronger effect = lower value 0.817 | locus YER016W, strain bim1, stronger effect = lower value 0.911 | locus YER111C, strain swi4, stronger effect = lower value 0.895 | locus YFR010W, strain ubp6, stronger effect = lower value 0.9 | locus YGL086W, strain mad1, stronger effect = lower value 0.915 | locus YGL173C, strain kem1, stronger effect = lower value 0.826 | locus YGL253W, strain hxk2, stronger effect = lower value 0.83 | locus YHR013C, strain ard1, stronger effect = lower value 0.796 | locus YHR027C, strain rpn1, stronger effect = lower value 0.807 | locus YHR142W, strain chs7, stronger effect = lower value 0.735 | locus YJL095W, strain BCK1 (second series), stronger effect = lower value 0.858 | locus YJL164C, strain tpk1, stronger effect = lower value 0.868
0.542 (active) and 0.965 (inactive): locus YGR229C, strain SMI1, stronger effect = lower value
0.773 (active) and 0.993 (inactive): locus YJL095W, strain BCK1, stronger effect = lower value
inactive: locus YAL013W, strain DEP1, stronger effect = lower value 0.973 and 0.979 | locus YAL030W, strain snc1, stronger effect = lower value 0.94 | locus YAL040C, strain CLN3, stronger effect = lower value 1.07 | locus YBR009C, strain hhf1, stronger effect = lower value 0.919 | locus YBR021W, strain FUR4, stronger effect = lower value 0.992 | locus YBR171W, strain sec66, stronger effect = lower value 0.997 | locus YBR229C, strain ROT2, stronger effect = lower value 0.993 | locus YCL029C, strain bik1, stronger effect = lower value 0.982 | locus YCL061C, strain MRC1 (second series), stronger effect = lower value 0.996 | locus YCR088W, strain abp1, stronger effect = lower value 0.993 | locus YDL005C, strain med2, stronger effect = lower value 0.992 | locus YDL035C, strain GPR1, stronger effect = lower value 0.906 | locus YDL040C, strain nat1, stronger effect = lower value 0.974 | locus YDL074C, strain BRE1, stronger effect = lower value 0.848 | locus YDL101C, strain DUN1, stronger effect = lower value 0.98 | locus YDL134C, strain PPH21, stronger effect = lower value 0.932 | locus YDL185W, strain tfp1, stronger effect = lower value 1.01 | locus YDL192W, strain arf1, stronger effect = lower value 0.958 | locus YDR001C, strain nth1, stronger effect = lower value 0.988 | locus YDR101C, strain arx1, stronger effect = lower value 1.02 | locus YDR137W, strain rgp1, stronger effect = lower value 0.897 | locus YDR150W, strain NUM1, stronger effect = lower value 0.978 | locus YDR159W, strain sac3, stronger effect = lower value 0.974 | locus YDR162C, strain NBP2, stronger effect = lower value 0.908 | locus YDR195W, strain ref2 1.04 | locus YDR318W, strain mcm21, stronger effect = lower value 0.967 | locus YDR363W, strain ESC2, stronger effect = lower value 1.01 | locus YDR388W, stronger effect = lower value 0.943 | locus YDR392W, strain spt3, stronger effect = lower value 0.781 | locus YDR502C, strain sam2, stronger effect = lower value 0.955 | locus YEL061C, strain CIN8 (second series), stronger effect = lower value 0.963 | locus YEL061C, strain CIN8, stronger effect = lower value 0.946 | locus YER002W, strain NOP16, stronger effect = lower value 1 | locus YER110C, stronger effect = lower value 1.04 | locus YER155C, strain BEM2 (second series), stronger effect = lower value 0.899 | locus YER155C, strain BEM2, stronger effect = lower value 1.02 | locus YER167W, strain BCK2, stronger effect = lower value 0.976 | locus YGL078C, strain dbp3, stronger effect = lower value 0.999 | locus YGL167C, strain pmr1, stronger effect = lower value 0.977 | locus YGL227W, strain vid30, stronger effect = lower value 1 | locus YGL240W, strain doc1, stronger effect = lower value 0.997 | locus YGL248W, strain PDE1, stronger effect = lower value 0.928 | locus YGR078C, strain PAC10, stronger effect = lower value 0.887 and 0.991 | locus YGR135W, strain pre9, stronger effect = lower value 0.91 | locus YGR252W, strain gcn5, stronger effect = lower value 0.804 | locus YHR030C, strain SLT2, stronger effect = lower value 0.951 and 0.997 | locus YHR079C, strain IRE1 (second series), stronger effect = lower value 1.02 | locus YHR079C, strain IRE1, stronger effect = lower value 0.981 | locus YHR094C, strain hxt1, stronger effect = lower value 1.04 | locus YHR129C, strain ARP1, stronger effect = lower value 0.926 | locus YHR200W, strain rpn10, stronger effect = lower value 0.941 | locus YIL066C, strain RNR3, stronger effect = lower value 0.882 | locus YIL073C, strain SPO22, stronger effect = lower value 0.854 | locus YIL125W, strain kgd1, stronger effect = lower value 1 | locus YIR030C, strain dcg1, stronger effect = lower value 1.03 | locus YJL092W, strain hpr5, stronger effect = lower value 0.955 | locus YJL115W, strain asf1, stronger effect = lower value 0.962 | locus YJL129C, strain trk1, stronger effect = lower value 0.913 | locus YJL134W, strain LCB3, stronger effect = lower value 0.988 | locus YJL154C, strain vps35, stronger effect = lower value 0.985 | locus YJL166W, strain qcr8, stronger effect = lower value 0.913 | locus YJL168C, strain set2, stronger effect = lower value 1.02 | locus YJL187C, strain SWE1 (second series), stronger effect = lower value 0.895 | locus YJR043C, strain POL32, stronger effect = lower value 0.905 | locus YJR066W, strain TOR1, stronger effect = lower value 0.931 | locus YJR075W, strain HOC1, stronger effect = lower value 0.982 and 0.99
